# Experimental data as given in PubChem BioAssay AID540301 (National Center for Advancing Translational Sciences (NCATS), 2011).
# The other results are listed elsewhere or left out. Inconclusive results are not listed. Calls of active or inactive are those of the source. Calls follow the shape of the dose curve; as a rule, active = well fitted curve in the direction sought with a large enough effect; inconclusive = small, poorly fitted or top-dose-only effect, or another doubt; inactive = no such curve, though single readings can be large or run the other way.
# Test: Inhibitors of DNA Polymerase Beta: Hit Validation in HIV-RT Assay
# Details: HIV-1 RT polymerase activity, counter-screen; series mostly up to 57.1 µM
# Text: The base excision repair system in human cells is a target for therapeutic modulation of the response to irradiation treatment and DNA-damaging drugs. A key enzyme in this system is the bi-functional DNA polymerase known as DNA polymerase beta (pol b). […] Using an integrated approach involving discovery of small molecule probes for pol b via qHTS and validation by crystallography and kinetics along with cell-based validation experiments, we will test the hypothesis that base excision repair can be strategically modulated in human cells by targeting pol b. Thus, we anticipate the pol b-specific probes emerging from this research will serve as starting points in the development of clinical agents for use in down regulation of DNA base excision repair during therapeutic interventions against cancer.
# After the completion of the qHTS against the Molecular Libraries Small Molecular Repository (MLSMR), cherry picked compounds were confirmed in the primary qHTS pol beta assay and further characterized in several follow-up assays. To avoid compound promiscuity, we selected a completely unrelated viral polymerase to polymerase beta, HIV reverse transcriptase(RT) as a counter screen. There are distinct differences between the two polymerases, such as source of host and HIV RT is responsible for transcribing the virus' single stranded RNA into double-stranded DNA after entry into its host cell. […] To us, a favorable outcome in this assay is inactivity.
# NIH Chemical Genomics Center [NCGC]
# NIH Molecular Libraries Probe Centers Network [MLPCN]
# Assay Submitter (PI): Samuel Wilson, National Institute of Environmental Health Sciences (NIEHS), NIH
# A stepwise description of the 1536-well assay is shown in next Table. Three microliters of reagents (buffer in column 3 and 4 as negative control and 10 nM Pol beta in columns 1, 2, and 5-48) was dispensed into 1,536-well black solid-bottomed plate. Compounds (23 nL) were transferred via Kalypsys pin tool equipped with 1536-pin array (10 nL slotted pins, V&P Scientific, San Diego, CA). The plates were incubated for 15 min at room temperature, and 1 uL substrate (50 nM final concentration) were added to start the reaction and immediately read at 0 min read on Viewlux reader. The plate were further incubated for 10 min at room temperature, and then read on Viewlux again. Throughout the screen, reagent bottle and all liquid lines were chilled and made light-tight to minimize reagent degradation. All screening operations were performed on a fully integrated robotic system (Kalypsys, San Diego, CA) containing one RX-130 and two RX-90 anthropomorphic robotic arms (Staubli, Duncan, SC). Library plates were screened starting from the lowest and proceeding to the highest concentration, and a double-dipping step of the highest concentration was required to access higher concentrations of compounds. Vehicle-only plates, with DMSO being pin-transferred to the entire column 5-48 compound area, were inserted uniformly at the beginning and the end of each library in order to monitor for and record any shifts in the background, which can be affected by reagent dispensers or loss in enzyme activity overtime. Screening data were corrected, normalized, and concentration-effect relationships were derived by using publicly-available curve fitting algorithms developed in-house (http://ncgc.nih.gov/pub/openhts). A four parameter Hill equation was fitted to the concentration-response data by minimizing the residual error between the modeled and observed responses.
row,SMILES,outcome
1,O=C(Nc1ccc(S(=O)(=O)Nc2nccs2)cc1)c1cc(-c2ccncc2)nc2ccccc12,inactive
2,O=C(c1cc2c(s1)CCC2)N1CCN(c2ccccc2)CC1,inactive
3,Cc1ccc2nc(-c3ccncc3)cc(C(=O)Nc3ccc(OC(F)F)cc3)c2c1,inactive
4,Cc1c(CCC(=O)O)c(=O)oc2c(C)c(OCc3ccccc3Cl)ccc12,inactive
5,Cc1ccc(C(=O)Oc2coc(CSc3nnc(NC(=O)c4cccs4)s3)cc2=O)cc1C,inactive
6,COc1ccc(Cc2nnc(NC(=O)Cc3cccs3)s2)cc1,inactive
7,COc1cc([C@H](Cc2ccccc2)NC(C)=O)oc(=O)c1,inactive
